Most compounds without a hit are left out; they make up all but 2.8% or so of the library.
Peg3 promoter: reduces Peg3 promoter-driven luciferase expression in HeLa | hit rate 1.7% among 360,000 | AID 588405 | inhibition, % at 20 µM | HeLa PEG-Prom luciferase reporter, luminescence, overnight;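 active = inhibition of at least 50% at 20 µM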
Shn3 inh set2: reduces Shn3 3'UTR luciferase signal in osteoblasts. Clone20 osteoblast Shn3 3'UTR firefly luciferase, 24 h. inhibition, % at 12.5 µM. hit rate 0.52% among 360,000;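 active = mean inhibition of at least 75% with every replicate also reaching 75%; inconclusive = mean inhibition at least 75% but some replicate below; inactive = mean inhibition below 75%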;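 also: 0% = median of neutral control wells and 100% = pilot-screen positive control compound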
TRPM1 prom inh: MITF TRPM1 promoter inhibition in SK-MEL-5 cells. SK-MEL-5 TRPM1 promoter luciferase, 24 h. inhibition, % at 12.5 µM. hit rate 0.83% among 330,000. AID 488899;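 active = mean inhibition across replicates of 60% or more, whatever share of single replicates reaches that level; inconclusive = some that reach 60%, reason not given; inactive = mean inhibition across replicates below 60%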
EBV LMP1 NFkB: inhibitors of Epstein-Barr LMP1-induced NF-kappaB reporter. LMP1-induced NF-kappaB luciferase reporter cells, luminescence. inhibition, % at 12.5 µM. hit rate 0.69% among 350,000; in the data active = inhibition above about 41%; inconclusive = no clear call, values can overlap the other calls;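 also: 0% = neutral control wells and 100% = reference inhibitor control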
HIF-2a block: inhibitors of HIF-2a; inhibition, % at 18.8 µM; 786-0 RCC cells HIF-2a reporter, luciferase luminescence, overnight; hit rate 0.72% among 360,000;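 active = inhibition of the luminescence signal of 40% or more relative to plate controls, in a single-dose primary screen at 18.75 µM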
PAX8 reporter: PAX8 transcriptional activity inhibition. RMG-I TPO-luciferase reporter, SteadyGlo, 24 h. hit rate 1.2% among 360,000. AID 652154. inhibition, % at 12.6 µM;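 active = mean replicate inhibition at least 60% with every replicate also reaching 60%; inconclusive = only one of the two criteria is met; inactive = mean below 60% and not all replicates reaching 60%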;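 also: luciferase light reporting Pax8 driven TPO promoter activity; plate controls were median of neutral control wells for no effect and mitoxantrone controls for full effect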
An asterisk follows results filed as active; ? = inconclusive; . = not tested or not shown.

SMILES	Peg3 promoter	Shn3 inh set2	TRPM1 prom inh	EBV LMP1 NFkB	HIF-2a block	PAX8 reporter
COCCCNC(=O)c1ccc2c3c(onc13)-c1ccccc1C2=O	-134.7	-43.8	82.7*	-7.5	-142.2	.
Cc1ccc(S(=O)(=O)N2CCN(c3ncccn3)CC2)cc1C	25.1	15.0	9.5	-6.4	16.3	10.4
C=CCSc1nnc(NC(=O)c2nc(SCC)ncc2Cl)s1	-0.1	-4.9	3.5	-15.1	17.8	.
CCN1CCS/C1=C\C=C\C1=[N+](CC)CCS1	17.4	75.1	40.9	30.0	21.6	76.1*
Cc1cc(C)nc(SCc2ccc(C(=O)N/N=C/c3cccc(O)c3O)cc2)n1	48.0	83.6	41.5	51.9*	-10.6	67.5*
COC(=O)C1=C(C(=O)OC)[C@@H]2N(Cc3ccccc3)c3ccccc3[C@@]23C[C@@H](C(=O)OC)N(C(=O)c2cccs2)C3=N1	81.4*	4.9	2.4	4.7	-0.5	-7.2
C[C@H]1CCCCO[C@H](CN(C)S(=O)(=O)c2cccs2)[C@@H](C)CN([C@@H](C)CO)C(=O)c2cc(NC(=O)Nc3ccc(F)cc3)ccc2O1	.	.	.	.	.	-9.6
CC(C)Cn1c(N)c(C(=O)CSc2ccc3c(c2)OCCO3)c(=O)n(C)c1=O	20.6	86.1*	39.9	39.0	11.1	.
CCCNC(=O)C[C@@H]1CC[C@@H]2[C@@H](COc3ccc(NC(=O)c4cc(F)cc(F)c4)cc3C(=O)N2C)O1	.	.	.	.	.	19.4
C[C@@H]1CN([C@H](C)CO)C(=O)Cc2cc(NC(=O)Cc3cn(C)c4ccccc34)ccc2O[C@H]1CN(C)C(=O)Nc1ccccc1	.	.	.	.	.	-35.0
NC(=O)[C@@H]1[C@H]2C(=O)O[C@H](c3ccccc3)[C@H](c3ccccc3)N2[C@H](c2ccccc2OCCO)[C@@]12C(=O)Nc1ccccc12	.	.	.	.	.	83.8*
COc1cccc2c1C(=O)c1c(O)c3c(c(O)c1C2=O)CC(O)(C(C)=O)CC3OC1CC(N(C)C)C(O)C(C)O1 (centres undefined)	98.0*	94.3*	79.2*	93.4*	14.0	103.0*
COc1ccc(S(=O)(=O)N(C)C[C@H]2Oc3ccc(NC(=O)Nc4ccc(F)cc4)cc3CC(=O)N([C@@H](C)CO)C[C@@H]2C)cc1	.	.	.	.	.	-15.1
O=C(C[C@@H]1CC[C@H](NC(=O)C2CCOCC2)[C@@H](CO)O1)NCC1CC1	.	.	.	.	.	1.7
CC[n+]1c(/C=C/c2ccc(N(C)C)cc2)ccc2ccccc21	49.4	?	89.6*	52.2*	-41.0	89.6*
Clc1ccc(-c2nnc(NC3=NCCCCC3)o2)cc1	7.7	16.0	11.9	46.3*	23.7	.
O=C(NC1CCCC1)C(c1ccc(Cl)cc1)N(Cc1ccc(F)cc1)C(=O)CCl (centres undefined)	36.0	-7.7	7.9	3.1	14.1	.
CO[C@H]1CN(C)C(=O)c2ccc(NS(=O)(=O)CC(F)(F)F)cc2OC[C@@H](C)N(Cc2nccs2)C[C@H]1C	.	.	.	.	.	15.2
CN1CCN(Cc2c(C(=O)N/N=C/c3cccc(Br)c3)nnn2-c2nonc2N)CC1	41.3	-1.5	76.6*	-0.2	8.2	51.2
CO[C@@H]1CN(C)C(=O)c2ccc(NC(=O)Cc3ccccc3)cc2OC[C@H](C)NC[C@H]1C	.	.	.	.	.	2.2
Cc1ccc(-c2nc3cc(N)ccc3o2)c(C)c1	-199.2	-3.7	1.6	-5.9	-85.3	.
O=S(=O)(Nc1cccc(-c2cn3cccnc3n2)c1)c1ccc(-c2ccccc2)cc1	12.9	-3.9	-0.8	0.3	15.7	.
CC1(C)CC(=O)C(CC2=C(O)CC(C)(C)CC2=O)=C(O)C1	-7.4	11.9	0.6	66.4*	-25.7	.
C=CCNc1nc(N)c(C(=C(C#N)C#N)c2ccc(Br)cc2)s1	55.9*	28.1	22.4	11.1	3.0	17.6
CSc1cc(-c2ccccc2)n(Cc2c(Cl)cccc2Cl)c(=O)c1C#N	20.1	4.1	9.4	9.0	16.9	.
C[C@@H]1CCCCO[C@H](CN(C)C)[C@H](C)CN([C@@H](C)CO)C(=O)c2cc(NC(=O)NC3CCCCC3)ccc2O1	.	.	.	.	.	-0.3
COc1cc2c(cc1NC(=O)CN1C(=O)NC3(CCc4ccccc43)C1=O)oc1ccccc12 (centres undefined)	57.4*	9.3	2.5	-19.9	-40.6	17.0

Compound activity from PubChem BioAssay.
